Vif-APOBEC3G blk = blocks the Vif interaction with human APOBEC3G. Q9HC16. HeLa A3G-eYFP + Vif (tagged APOBEC3G with the HIV-1 protein that degrades it), YFP fluorescence, overnight. Potency, µM (series often up to 46.1 µM), without a hit: top-dose activity, negative = active, most hits filed as inhibitors. 0.076% of 410,000 active. AID 602310; note: potency is the fitted concentration of half-maximal effect; % is set by controls: 0 for no effect and ±100 for the full control effect; nearly all actives have a fitted effect of over 60% in size
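HeLa cells stably expressing Vif and C-terminally eYFP-tagged A3G, seeded overnight at 37 deg C, then exposed to compound by pintool overnight at 37 deg C. Rise in yellow fluorescence (Ex 488/Em 500-530, Acumen) marks blocked Vif-driven A3G degradation.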
TSG101-PTAP inh = blocks PTAP/TSG101 interaction to inhibit HIV-1 budding. 340,000 tested, under 10 active. AID 493005. Potency, µM (titrated, usually from 115 µM), for the others: at the top dose activity change, negative = inhibition, actives largely listed as inhibitors. Q99816. Fluorescence polarization, FITC-PTAP peptide / Tsg101 binding; active = well fitted inhibition curve with a large enough effect in the main read-out, with a control signal flat, not every such curve was filed as active; inconclusive = small, poorly fitted or top-dose-only effect, or effect the other way, or a change in a side signal; inactive = no such curve, though single readings can be large or run the other way; note: potency is the fitted concentration of half-maximal effect; % of control where 0% means no effect
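Compounds were pin-transferred onto Tsg101 binding domain (10 uM final) in HEPES pH 7.5 buffer, then FITC-PTAP peptide was added at 50 nM final. After 20 min at RT, polarization reported peptide displacement across a qHTS concentration series.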
S-ASM inh = human S-ASM enzyme inhibition; placental ASM, HMU-PC fluorogenic substrate, 60 min; Potency, µM (highest dose often 57.5 µM), for the others: top-dose activity change, negative = inhibition, usual class: inhibitors; 0.006% of 340,000 active; note: potency is the fitted concentration of half-maximal effect
Target sequence (P17405 47-631 limits assumed): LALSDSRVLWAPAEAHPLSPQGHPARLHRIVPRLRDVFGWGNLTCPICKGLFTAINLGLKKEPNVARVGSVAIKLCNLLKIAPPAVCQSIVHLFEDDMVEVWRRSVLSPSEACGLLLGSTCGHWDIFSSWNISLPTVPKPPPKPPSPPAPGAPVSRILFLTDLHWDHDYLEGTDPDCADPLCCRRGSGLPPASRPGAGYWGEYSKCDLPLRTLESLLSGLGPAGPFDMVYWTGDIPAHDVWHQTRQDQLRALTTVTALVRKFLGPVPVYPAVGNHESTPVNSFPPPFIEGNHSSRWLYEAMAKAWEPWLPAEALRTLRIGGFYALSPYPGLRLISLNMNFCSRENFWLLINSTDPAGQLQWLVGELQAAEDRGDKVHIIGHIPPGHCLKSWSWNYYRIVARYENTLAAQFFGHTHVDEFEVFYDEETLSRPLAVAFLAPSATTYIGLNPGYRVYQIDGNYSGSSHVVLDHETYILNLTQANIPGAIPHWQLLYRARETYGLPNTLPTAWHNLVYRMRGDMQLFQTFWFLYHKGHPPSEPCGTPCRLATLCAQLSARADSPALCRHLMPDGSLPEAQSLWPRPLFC
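HMU-PC0 cleavage (9 uM final) by human placental ASM, 60 min at 37 °C following 10 min compound exposure at RT; stopped at pH 10, fluorescence Ex 386/Em 447 nm.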
Vif-A3F inh = Vif-A3F binding inhibition | HeLa A3F-eYFP + Vif (tagged APOBEC3F with the HIV-1 protein that degrades it), YFP fluorescence increase | Potency, µM (titrated, usually from 46.1 µM), without a hit: at the top dose activity, negative = active | 0.2% of 390,000 active | AID 602313; note: potency is the fitted concentration of half-maximal effect; % of control where 0% means no effect; nearly all actives have a fitted effect of over 65% in size
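HeLa cells stably expressing Vif plus C-terminally eYFP-tagged A3F were seeded, incubated overnight at 37 deg C, dosed with compound, incubated overnight again at 37 deg C. Yellow fluorescence (Ex 488/Em 500-530) reported blocked Vif-mediated A3F-eYFP degradation.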
Akt phos inh = inhibitors of Akt phosphorylation; Neuro2A IGF-stimulated pAkt S473 HTRF, 20 min; stronger effect = lower value; activity change, % for hits at 50 µM; 0.32% of 360,000 active; AID 651550; in the data active = activity change below about -80%; inconclusive = mostly about -51% to -80%; note: % is set by controls: 0 for no effect and ±100 for the full control effect
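Neuro2A cells (4,500/well, DMEM with 0.5% FBS) were treated with compound at a single 50 µM final concentration, stimulated with 6 nM IGF for 20 min at 37 °C, and lysed. Phospho-Akt Ser473 was read by HTRF as 665/615 ratio ×10^4.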
12-LOX inh = inhibitors of human 12S-lipoxygenase ALOX12. purified 12hLO, xylenol orange hydroperoxide absorbance. 1.1% of 580,000 active. Potency, µM (top dose mostly 108 µM), inactives show at the top dose activity change, negative = inhibition, actives largely listed as inhibitors; note: potency is the fitted concentration of half-maximal effect; % is set by controls: 0 for no effect and ±100 for the full control effect
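Purified human 12hLO (150 nM final) in 25 mM Hepes, 0.01% Triton X-100, pH 7.0 was preincubated 15 min at room temperature with compound. Then 40 uM arachidonic acid was added, 30 min. Hydroperoxide was read by Fe-XO absorbance ratio 573/405 nm.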
* marks the source's active call; other numbers are inactive results; i = inactive; ? = inconclusive; . = not tested or not shown; ! = not confirmed by another sample; [ ] = dose if it differs, or a comment. An excerpt weighted towards active compounds, which were near 1.4% of everything screened. Unless noted, calls come from the whole dose curve; as a rule, active = well fitted curve in the direction sought with a large enough effect; inconclusive = small, poorly fitted or top-dose-only effect, or another doubt; inactive = no such curve, though single readings can be large; an effect the other way counts as inactive or inconclusive.

SMILES	Vif-APOBEC3G blk	TSG101-PTAP inh	S-ASM inh	Vif-A3F inh	Akt phos inh	12-LOX inh
CCc1ccc2oc(C(=O)NCc3ccncc3)cc(=O)c2c1	.	.	.	.	.	21%
O=C(c1cccs1)N(Cc1ccc2[nH]ccc2c1)C1CC1	.	.	.	.	.	-67%
COc1ccc(/C=C2\S/C(=N/S(=O)(=O)c3cccs3)NC2=O)cc1	2%	-12%	8%	2%	i	40µM*
O=C(O)c1ccc(/C=N/NC(=O)C2CC2)cc1	.	.	.	.	.	-9%
COc1ccc(NC(=O)Cn2ccc3ccc(Cl)cc32)cc1	.	.	.	.	.	5%
CC1(COc2cccnc2)COc2ccc(C(=O)NCCc3ccccc3)cc2N1 (stereo not drawn)	.	.	.	.	.	54%[176 µM]
Cc1ccc(C(=O)OC(C)C(=O)Nc2ccc3c(c2)OCO3)cc1O (stereo not drawn)	.	.	.	.	.	-5%
c1ccc(N=NC2=NN(c3ccccc3)CS2)cc1	3%	.	.	4µM*	i	?
COCCCN1C(=O)C(=O)/C(=C(/O)c2ccc(OC)cc2)C1c1ccc(O)c(OC)c1 (stereo not drawn)	2%	-5%	2%	-1%	i	6.3µM*
COc1ccc(NC(=O)c2nnn3c2CN(Cc2cccc(Cl)c2)C(=O)CC3)c(C)c1	.	.	.	.	.	14%[176 µM]
CC(C)CNC(=O)COC(=O)c1cccc(F)c1	.	.	.	.	.	-6%
O=C(NC(=S)Nc1ccccc1N1CCCCC1)c1cccs1	-6%	-7%	-1%	2%	i	50µM*
CCCOc1ccc(C(=O)NNC(=S)NC(=O)c2ccco2)cc1	-10%	-2%	-1%	-5%	i	40µM*
c1ccc2c(NCc3ccc4c(c3)OCO4)nc(-c3ccncc3)nc2c1	.	.	.	.	.	1%
O=C(Cn1ccc2ccc(Cl)cc21)NCC1CCC(C(=O)O)CC1 (stereo not drawn)	.	.	.	.	.	-21%
O=c1cc(C(F)(F)F)[nH]c(=S)[nH]1	.	.	.	.	.	0.79µM*
COc1ccc(NC(=S)NNc2ccc(S(=O)(=O)Nc3ccccc3C(=O)O)cc2[N+](=O)[O-])cc1	-5%	-9%	-28%	5%	i	7.9µM*
CC1=C/C(=N\Nc2nncc3ccccc23)CC1	.	.	.	.	.	50µM*
CCN(CC)c1ccc(/C=C(/C#N)c2nc3ccc(C)cc3[nH]2)c(OC(C)C)c1	?	?	?	-2%	.	-4%
CN1C(=O)c2cccn2CC1CNC(=O)c1[nH]nc2c1COc1ccccc1-2 (stereo not drawn)	.	.	.	.	.	54%
Cc1nc(-c2ccccc2)sc1C(=O)Nc1ccncc1	.	.	.	.	.	16%
O=C(CCCn1c(SCC(=O)NC2CCCCC2)nc2ccccc2c1=O)NCC1CCCO1 (stereo not drawn)	1%	-5%	-2%	-7%	i	-14%
COc1ccc2c(c1)c1nc3ccccc3nc1n2CC(=O)OC(C)C	-18%	-7%	-1%	25µM*	i	1%
COc1ccc(C(=O)NNC(=S)NC(=O)c2ccco2)cc1	-1%	0%	-1%	0%	i	0%
O=C(NCC1CCCO1)c1ccccc1 (stereo not drawn)	-2%	-7%	3%	?	i	1%
SMILES	Vif-APOBEC3G blk	TSG101-PTAP inh	S-ASM inh	Vif-A3F inh	Akt phos inh	12-LOX inh
CS(=O)(=O)NCC1CCCN(C(=O)c2ccc3ccccc3n2)C1 (stereo not drawn)	.	.	.	.	.	-12%
O=C1OC(c2ccccc2)(c2ccccc2)c2ccccc21	-11%	0%	-3%	5%	i	-8%
CCN1C(=O)CC(N2CCC(Nc3ccc(OC)cc3)CC2)C1=O (stereo not drawn)	0%	0%	0%	-13%	-106%*	0%
NC(=O)c1c(NC(=O)CCCn2cnc([N+](=O)[O-])n2)sc2c1CCCC2	2%	0%	-2%	0%	i	40µM*
CCOc1ccccc1C1CC(c2cccs2)=NN1S(C)(=O)=O (stereo not drawn)	-27%	0%	2%	32µM*	i	7%
CC(=O)NC1(C)CCCN(Cc2cccc(-c3c(C)noc3C)c2)C1 (stereo not drawn)	.	.	.	.	.	40µM*
c1cncc(-c2cncnc2-n2ccnc2)c1	.	.	.	.	.	7.9µM*
O=C1C=C(O)c2cccc(O)c2C1=O	2%	-2%	-2%	0%	i	35µM*
CC(=O)c1ccc(Nc2nc(-c3sc(C)nc3C)cs2)cc1	?	.	.	?	i	-10%
CC(=O)N1CC2(CCN(Cc3ccc(Cl)cc3)C2)Cc2ccccc21 (stereo not drawn)	.	.	.	.	.	40µM*
CCOC(=O)c1sc(NC(=O)CN(CC)CC)c(C(=O)OCC)c1C	1%	-2%	0%	10%	-81%*	i
Nc1ccc2nc3c(=O)n(CCc4ccccc4)c(=O)[nH]c3nc2c1	?	?	-7%	?	i	-24%
COC(=O)CNc1n[nH]c(=S)[nH]c1=O	1%	2%	0%	11%	i	?
Cc1cn2nc(C(=O)NCc3ccc(F)cc3)cc2c(N(C)Cc2ccccc2)n1	.	.	.	.	.	20%
Cc1ccc(NC(=O)C2CCCN2C(=O)NCc2ccccc2)cc1 (stereo not drawn)	1%	0%	1%	2%	i	-1%
CCc1cc(Cn2nc(-c3ccccc3)cc2C(=O)NCc2cccs2)on1	-2%	-3%	-13%	-4%	i	8.9µM*
COc1ccc(OC)c(NC(=S)NCCC(c2ccccc2)c2ccccc2)c1	2%	-10%	-8%	.	i	8.9µM*
O=C(Nc1ccc(Cl)cc1)[C@@H]1[C@@H]2C(=O)N(c3ccc4ccccc4c3)C(=O)[C@@H]2[C@H]2C=CC=NN21	-4%	2%	-2%	5%	i	18µM*
COc1ccc(/C=C/c2cnc3ccccc3n2)cc1OC	-9%	.	.	.	.	.
COc1ccc(C(=O)N2CCC3(CC2)NC(=O)N(c2cccc(F)c2)N3)c(OC)c1	.	.	.	.	.	1.3µM*
COc1ccc(C2CC(=O)Nc3c2ncn3-c2cccc(C(F)(F)F)c2)cc1OC (stereo not drawn)	.	.	.	.	.	28µM*
CC1Cc2[nH]c(=S)[nH]c(=O)c2C(c2ccc(C(C)C)cc2)O1 (stereo not drawn)	.	.	.	.	i	-33%
S=C(Nc1ccc(Oc2ccccc2)cc1)NC1CCCCCC1	1%	-3%	2%	-11%	i	28µM*
Cc1ccc(S(=O)(=O)NC[C@H]2O[C@@H](CO)[C@@H](O)[C@H]2N2CCN(c3cccc(C(F)(F)F)c3)CC2)cc1	.	.	.	.	.	16µM*
CCC1(c2ccc(Cl)cc2)NC(=S)N(c2ccc(C)c(C)c2)N1 (stereo not drawn)	-9%	-6%	-6%	-1%	i	?
